From PubChem BioAssay (EPA / NIEHS)
Activity calls are given as the source filed them. The calls were made as follows: active = hit-call score of the fitted dose curve at least 0.9, where 1 is the maximum; inactive = score below 0.9.

Tests used:
Conditions in all cases: mRNA level, 48 h; actives raise or lower the signal
[1] = read-out: Interleukin 6 (IL6), IL6 (gene 3569); test: LTEA_HepaRG_IL6: Life Technologies and Expression Analysis (LTEA) Assay for Interleukin 6 (IL6) using HepaRG (AID 2283509)
How it was run: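 HepaRG cells exposed in duplicate for 48 h to eight half-log concentrations, top 100 uM, in 0.5% DMSO serum-free induction medium. mRNA measured by qRT-PCR, normalized to ACTB, GAPDH and POLR2A. Bidirectional fit versus DMSO.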

[2] = read-out: Potassium channel subfamily K member 1 (KCNK1), KCNK1 (gene 3775); test: LTEA_HepaRG_KCNK1: Life Technologies and Expression Analysis (LTEA) Assay for Potassium channel subfamily K member 1 (KCNK1) using HepaRG (AID 2283511)
How it was run: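 Differentiated HepaRG cells, 48 h exposure in serum-free induction medium with 0.5% DMSO; 8 concentrations, half-log from 100 uM, duplicate. KCNK1 mRNA by qRT-PCR, normalized to ACTB, GAPDH, POLR2A; bidirectional fit vs DMSO.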

[3] = read-out: Keratin 19 (KRT19), KRT19 (gene 3880); test: LTEA_HepaRG_KRT19: Life Technologies and Expression Analysis (LTEA) Assay for Keratin 19 (KRT19) using HepaRG (AID 2283512)
How it was run: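 Gene-expression endpoint in the human liver line HepaRG after 48 h exposure to up to 100 uM test chemical with 0.5% DMSO vehicle; KRT19 mRNA by qRT-PCR, analyzed bidirectionally versus DMSO.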

[4] = read-out: JUN Transcription Factor, JUN (gene 3725); test: LTEA_HepaRG_JUN: Life Technologies and Expression Analysis (LTEA) Assay for JUN Transcription Factor using HepaRG (AID 2283513)
How it was run: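 Differentiated HepaRG cells were exposed to chemicals for 48 h in serum-free induction medium, 8 concentrations from 100 uM in half-log steps, 0.5% DMSO vehicle, in duplicate. JUN mRNA was quantified by TaqMan qRT-PCR, normalized to ACTB, GAPDH, POLR2A.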

[5] = read-out: Lipase C (LIPC), LIPC (gene 3990); test: LTEA_HepaRG_LIPC: Life Technologies and Expression Analysis (LTEA) Assay for Lipase C (LIPC) using HepaRG (AID 2283514)
How it was run: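 HepaRG cells, 48 h after plating, treated in duplicate for 48 h in serum-free induction medium over 8 half-log concentrations from 100 uM, 0.5% DMSO. LIPC mRNA by TaqMan qRT-PCR normalized to ACTB/GAPDH/POLR2A; bidirectional fit versus DMSO.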

[6] = read-out: Lipoprotein lipase (LPL), LPL (gene 4023); test: LTEA_HepaRG_LPL: Life Technologies and Expression Analysis (LTEA) Assay for Lipoprotein lipase (LPL) using HepaRG (AID 2283515)
How it was run: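 Differentiated HepaRG cells, plated 48 h, then exposed 48 h in serum-free induction medium to 8 concentrations (top 100 uM, half-log steps) in 0.5% DMSO, duplicate. LPL mRNA measured by qRT-PCR, normalized to ACTB, GAPDH and POLR2A.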

[7] = read-out: MicroRNA 122 (MIR122), gene 406906; test: LTEA_HepaRG_MIR122: Life Technologies and Expression Analysis (LTEA) Assay for MicroRNA 122 (MIR122) using HepaRG (AID 2283516); also: the transcript read is the microRNA miR-122
How it was run: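 Differentiated human HepaRG cells were exposed 48 h in serum-free induction medium to eight half-log concentrations (top 100 uM, 0.5% DMSO). Transcript level was measured by TaqMan qRT-PCR, normalized to ACTB, GAPDH and POLR2A, and fitted bidirectionally versus DMSO.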

[8] = read-out: matrix metalloproteinase-10 (MMP10), MMP10 (gene 4319); test: LTEA_HepaRG_MMP10: Life Technologies and Expression Analysis (LTEA) Assay for matrix metalloproteinase-10 (MMP10) using HepaRG (AID 2283517)
How it was run: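 Differentiated HepaRG cells in serum-free induction medium exposed 48 h in duplicate to 8-point half-log series up to 100 uM in 0.5% DMSO. mRNA quantified by qRT-PCR, normalised to ACTB, GAPDH, POLR2A; bidirectional fit versus DMSO.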

[9] = read-out: MYC, MYC (gene 4609); test: LTEA_HepaRG_MYC: Life Technologies and Expression Analysis (LTEA) Assay for MYC using HepaRG (AID 2283518)
How it was run: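 Cells are thawed, plated and cultured 48 h, then treated for 48 h with test chemicals (eight half-log concentrations from 100 uM, 0.5% DMSO vehicle). RNA is isolated and MYC expression quantified by qRT-PCR against three housekeeping genes.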

[10] = read-out: matrix metalloproteinase-3 (MMP3), MMP3 (gene 4314); test: LTEA_HepaRG_MMP3: Life Technologies and Expression Analysis (LTEA) Assay for matrix metalloproteinase-3 (MMP3) using HepaRG (AID 2283519)
How it was run: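 HepaRG cells (~100,000/well) in serum-free induction medium were dosed in duplicate for 48 h with an 8-point half-log series from 100 uM, 0.5% DMSO. MMP3 mRNA was quantified by Fluidigm TaqMan qRT-PCR, normalized to three housekeeping genes.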

[11] = read-out: Paternally Expressed 10 (PEG10), PEG10 (gene 23089); test: LTEA_HepaRG_PEG10: Life Technologies and Expression Analysis (LTEA) Assay for Paternally Expressed 10 (PEG10) using HepaRG (AID 2283520)
How it was run: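 Differentiated HepaRG cells, plated 48 h then switched to serum-free induction medium, were exposed in duplicate for 48 h to eight half-log concentrations topping at 100 uM in 0.5% DMSO. PEG10 mRNA was quantified by TaqMan qRT-PCR, normalised to ACTB, GAPDH and POLR2A.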

[12] = read-out: Protein phosphatase 2A (PPP2R4), PTPA (gene 5524); test: LTEA_HepaRG_PPP2R4: Life Technologies and Expression Analysis (LTEA) Assay for Protein phosphatase 2A (PPP2R4) using HepaRG (AID 2283522)
How it was run: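 Differentiated HepaRG cells in serum-free induction medium were exposed in duplicate for 48 h to eight concentrations, top 100 uM with half-log dilutions, in 0.5% DMSO. PPP2R4 mRNA was quantified by TaqMan qRT-PCR, normalized to ACTB, GAPDH and POLR2A.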

[13] = read-out: Phosphatase and tensin (PTEN), PTEN (gene 5728); test: LTEA_HepaRG_PTEN: Life Technologies and Expression Analysis (LTEA) Assay for Phosphatase and tensin (PTEN) using HepaRG (AID 2283523)
How it was run: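 HepaRG cells, 48 h after plating, exposed in duplicate for 48 h in serum-free induction medium to 8 half-log concentrations up to 100 uM (0.5% DMSO). PTEN mRNA by qRT-PCR, normalized to ACTB, GAPDH, POLR2A; bidirectional fit versus DMSO.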

[14] = read-out: solute carrier (SLC22A1), SLC22A1 (gene 6580); test: LTEA_HepaRG_SLC22A1: Life Technologies and Expression Analysis (LTEA) Assay for solute carrier (SLC22A1) using HepaRG (AID 2283524)
How it was run: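 Differentiated human HepaRG cells in serum-free induction medium, exposed 48 h in duplicate to 8-point half-log series from 100 µM top in 0.5% DMSO. SLC22A1 mRNA by TaqMan qRT-PCR normalized to ACTB, GAPDH, POLR2A; bidirectional fit versus DMSO.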

[15] = read-out: Pyruvate Dehydrogenase Kinase 4 (PDK4), PDK4 (gene 5166); test: LTEA_HepaRG_PDK4: Life Technologies and Expression Analysis (LTEA) Assay for Pyruvate Dehydrogenase Kinase 4 (PDK4) using HepaRG (AID 2283525)
How it was run: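 HepaRG cells plated 48 h, then switched to serum-free induction medium and exposed in duplicate for 48 h to 8 half-log concentrations from 100 uM in 0.5% DMSO. PDK4 mRNA measured by qRT-PCR, normalized to ACTB, GAPDH and POLR2A; bidirectional fit versus DMSO.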

[16] = read-out: NAD(P)H dehydrogenase [quinone] 1 (NQO1), NQO1 (gene 1728); test: LTEA_HepaRG_NQO1: Life Technologies and Expression Analysis (LTEA) Assay for NAD(P)H dehydrogenase [quinone] 1 (NQO1) using HepaRG (AID 2283526)
How it was run: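 Differentiated HepaRG cells, plated 48 h and then switched to serum-free induction medium, were exposed in duplicate for 48 h to 8-point half-log concentrations up to 100 uM in 0.5% DMSO. mRNA measured by qRT-PCR, normalized to ACTB, GAPDH, POLR2A; bidirectional fit versus DMSO.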

[17] = read-out: Nuclear factor erythroid 2-related factor 2 (Homo sapiens) (UniProt Q16236); test: LTEA_HepaRG_NFE2L2: Life Technologies and Expression Analysis (LTEA) Assay for Nuclear factor erythroid 2-related factor 2 (NFE2L2) Transcription Factor using HepaRG (AID 2283527);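 also: TaqMan qRT-PCR transcript level normalised to ACTB GAPDH and POLR2A housekeeping genes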
How it was run: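 Differentiated human HepaRG cells, serum-free induction medium, exposed 48 h in duplicate to eight half-log concentrations up to 100 uM in 0.5% DMSO. NFE2L2 mRNA by Fluidigm TaqMan qRT-PCR, normalised to ACTB, GAPDH, POLR2A; bidirectional change versus DMSO.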

[18] = read-out: succinate dehydrogenase complex iron sulfur subunit B (SDHB), SDHB (gene 6390); test: LTEA_HepaRG_SDHB: Life Technologies and Expression Analysis (LTEA) Assay for succinate dehydrogenase complex iron sulfur subunit B (SDHB) using HepaRG (AID 2283528)
How it was run: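 A human HepaRG culture in serum-free induction medium received test chemicals for 48 h over an eight-point range capped at 100 uM. SDHB expression change was quantified by qRT-PCR.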

Measured: AC50

Sequence of Nuclear factor erythroid 2-related factor 2 (Homo sapiens) (Q16236 whole entry, looked up): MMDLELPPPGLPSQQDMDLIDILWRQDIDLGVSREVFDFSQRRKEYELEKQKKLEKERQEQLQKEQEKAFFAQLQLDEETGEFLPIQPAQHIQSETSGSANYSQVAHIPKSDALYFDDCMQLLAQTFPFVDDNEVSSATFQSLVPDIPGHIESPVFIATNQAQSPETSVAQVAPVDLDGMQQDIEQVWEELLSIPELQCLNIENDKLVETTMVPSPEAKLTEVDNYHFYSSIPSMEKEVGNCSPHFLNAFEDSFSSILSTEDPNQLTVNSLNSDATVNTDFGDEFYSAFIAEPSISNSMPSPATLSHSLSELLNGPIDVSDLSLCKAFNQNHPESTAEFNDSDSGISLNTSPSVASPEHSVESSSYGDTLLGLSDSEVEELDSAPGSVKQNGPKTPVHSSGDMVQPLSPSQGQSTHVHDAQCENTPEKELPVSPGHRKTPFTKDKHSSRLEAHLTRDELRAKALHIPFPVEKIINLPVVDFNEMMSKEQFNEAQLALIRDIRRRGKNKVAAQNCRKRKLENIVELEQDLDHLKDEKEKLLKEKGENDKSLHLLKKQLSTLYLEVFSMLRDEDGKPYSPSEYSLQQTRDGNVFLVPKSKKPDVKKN

CN(C)c1ccc(N=NS(=O)(=O)O)cc1
active: [3] 18.9 µM | [14] 20.5 µM
inactive: [1] | [2] | [4] | [5] | [6] | [7] | [8] | [9] | [10] | [11] | [12] | [13] | [15] | [16] | [17] | [18]

O=C(O)c1cccc(N(Cc2cccnc2)c2ccc(OC(F)F)c(OC(F)F)c2)c1
inactive: [1] | [2] | [4] | [5] | [6] | [7] | [9] | [12] | [13] | [14] | [16] | [17] | [18]
active: [3] 24.6 µM | [8] 91.7 µM | [10] 80.4 µM | [11] 50 µM | [15] 50 µM

Cc1ccc(C)c(O)c1
inactive: [1] | [2] | [3] | [4] | [5] | [6] | [7] | [8] | [9] | [10] | [11] | [12] | [13] | [14] | [15] | [16] | [17] | [18]
